# From article PMC7862700, “An all-to-all approach to the identification of sequence-specific readers for epigenetic DNA modifications on cytosine”
# Legend:
# Experiment in all cases: DAPPL (digital affinity profiling via proximity ligation, sequencing); 10 mM Tris-HCl pH 7.5, 50 mM NaCl, 1 mM DTT, 4% glycerol, room temperature, 30 min; GST-TFs on glutathione beads, 16-mer random dsDNA library, 0.1% formaldehyde crosslink after washing; high values mean tight binding
# FLI1 = target: T1, FLI1 (Homo sapiens, UniProt Q01543 1-452); conditions: protein: recombinant; tags: N-terminal GST; dsDNA, one strand shown
# T1 sequence: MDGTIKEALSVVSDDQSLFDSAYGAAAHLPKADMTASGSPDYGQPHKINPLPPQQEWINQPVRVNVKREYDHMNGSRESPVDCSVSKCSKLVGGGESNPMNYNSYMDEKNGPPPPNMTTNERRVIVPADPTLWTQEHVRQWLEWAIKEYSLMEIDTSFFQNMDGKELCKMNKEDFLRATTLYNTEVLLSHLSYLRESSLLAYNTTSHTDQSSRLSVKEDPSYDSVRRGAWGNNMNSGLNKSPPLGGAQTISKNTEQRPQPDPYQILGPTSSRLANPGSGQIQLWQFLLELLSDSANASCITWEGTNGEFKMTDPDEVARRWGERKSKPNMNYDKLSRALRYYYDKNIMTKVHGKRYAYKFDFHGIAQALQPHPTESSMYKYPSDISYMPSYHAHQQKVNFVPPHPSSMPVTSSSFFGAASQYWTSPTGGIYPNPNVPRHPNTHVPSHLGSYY
# In short: (§1)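 After expression in yeast as GST fusions, human transcription factors were bound to glutathione beads, DNA-barcoded and mixed with a tag-only sample. The pools were incubated with 200 nmole of a 16-mer random double-stranded DNA library in Tris/NaCl/DTT/glycerol buffer (30 min, room temperature), washed and crosslinked with 0.1% formaldehyde. Proximity ligation with BsaI/T4 ligase ran for 1 h at 37 °C, before PCR amplification and sequencing on an Illumina NextSeq500. Binding signal is a hexamer's read frequency for a factor divided by its frequency for the tag-only sample.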
# ELK1 = target: T2, ELK1 (Homo sapiens, UniProt P19419 1-428); conditions: protein: recombinant; tags: N-terminal GST; dsDNA, one strand shown
# T2 sequence: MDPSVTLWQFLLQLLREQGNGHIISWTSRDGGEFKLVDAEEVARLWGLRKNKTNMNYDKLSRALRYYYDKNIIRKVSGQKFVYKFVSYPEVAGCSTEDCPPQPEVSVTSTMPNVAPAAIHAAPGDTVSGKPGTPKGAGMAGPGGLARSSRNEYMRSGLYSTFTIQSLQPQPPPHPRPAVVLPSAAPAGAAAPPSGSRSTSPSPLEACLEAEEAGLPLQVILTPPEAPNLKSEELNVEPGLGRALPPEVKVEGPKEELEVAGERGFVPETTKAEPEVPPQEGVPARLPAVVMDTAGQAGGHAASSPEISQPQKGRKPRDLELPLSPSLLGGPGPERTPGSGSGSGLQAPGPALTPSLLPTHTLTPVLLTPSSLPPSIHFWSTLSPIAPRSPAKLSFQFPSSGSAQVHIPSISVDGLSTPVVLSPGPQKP
# In short: as §1
# GABPA = target: T3, GABPA (Homo sapiens, UniProt Q06546 1-454); conditions: protein: recombinant; tags: N-terminal GST; dsDNA, one strand shown
# T3 sequence: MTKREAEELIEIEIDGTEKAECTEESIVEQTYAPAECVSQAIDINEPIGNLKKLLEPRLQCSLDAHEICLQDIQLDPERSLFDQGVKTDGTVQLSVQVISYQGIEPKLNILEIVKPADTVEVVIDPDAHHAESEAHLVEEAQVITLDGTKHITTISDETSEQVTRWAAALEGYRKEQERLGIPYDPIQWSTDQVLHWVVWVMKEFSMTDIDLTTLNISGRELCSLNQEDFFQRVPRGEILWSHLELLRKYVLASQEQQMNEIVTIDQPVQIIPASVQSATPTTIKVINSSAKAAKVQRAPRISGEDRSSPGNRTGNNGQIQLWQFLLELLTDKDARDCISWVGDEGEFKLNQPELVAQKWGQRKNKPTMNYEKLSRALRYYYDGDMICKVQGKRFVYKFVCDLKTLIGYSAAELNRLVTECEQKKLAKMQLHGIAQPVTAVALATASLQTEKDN
# In short: as §1
# ERG = target: T4, ERG (Homo sapiens, UniProt P11308 1-479); conditions: protein: recombinant; tags: N-terminal GST; dsDNA, one strand shown
# T4 sequence: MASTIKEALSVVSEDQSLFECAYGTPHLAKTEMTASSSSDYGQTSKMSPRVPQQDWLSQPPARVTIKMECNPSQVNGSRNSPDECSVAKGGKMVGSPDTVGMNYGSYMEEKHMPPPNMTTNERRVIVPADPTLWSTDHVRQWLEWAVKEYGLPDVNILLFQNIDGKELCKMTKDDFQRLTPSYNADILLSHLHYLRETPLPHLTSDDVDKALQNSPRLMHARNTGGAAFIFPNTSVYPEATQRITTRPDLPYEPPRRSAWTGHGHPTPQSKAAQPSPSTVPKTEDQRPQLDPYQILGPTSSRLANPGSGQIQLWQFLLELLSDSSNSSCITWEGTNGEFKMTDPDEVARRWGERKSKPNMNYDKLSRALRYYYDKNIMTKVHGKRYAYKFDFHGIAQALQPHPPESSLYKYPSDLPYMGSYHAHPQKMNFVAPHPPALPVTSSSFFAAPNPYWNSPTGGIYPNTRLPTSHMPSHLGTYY
# In short: as §1
# ELF1 = ELF1 (Homo sapiens, UniProt P32519 1-619); conditions: protein: recombinant; tags: N-terminal GST; dsDNA, one strand shown
# ELF1, sequence (P32519 whole entry): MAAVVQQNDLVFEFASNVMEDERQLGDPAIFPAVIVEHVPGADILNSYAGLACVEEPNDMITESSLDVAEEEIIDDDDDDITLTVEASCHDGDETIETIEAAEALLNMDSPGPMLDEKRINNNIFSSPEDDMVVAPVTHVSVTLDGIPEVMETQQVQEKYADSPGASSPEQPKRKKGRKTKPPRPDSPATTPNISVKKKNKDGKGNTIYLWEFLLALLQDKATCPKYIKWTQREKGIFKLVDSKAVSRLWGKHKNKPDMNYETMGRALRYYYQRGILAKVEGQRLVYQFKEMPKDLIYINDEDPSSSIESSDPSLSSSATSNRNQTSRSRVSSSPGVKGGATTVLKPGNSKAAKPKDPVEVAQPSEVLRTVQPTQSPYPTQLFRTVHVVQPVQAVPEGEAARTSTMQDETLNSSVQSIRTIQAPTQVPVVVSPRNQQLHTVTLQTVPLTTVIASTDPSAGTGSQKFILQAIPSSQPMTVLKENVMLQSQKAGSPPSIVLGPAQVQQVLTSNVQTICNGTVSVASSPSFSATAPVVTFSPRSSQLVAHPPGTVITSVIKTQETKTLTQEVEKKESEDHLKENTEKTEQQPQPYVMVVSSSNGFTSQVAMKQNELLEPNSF
# In short: as §1
# EHF = target: T5, EHF (Homo sapiens, UniProt Q9NZC4 1-300); conditions: protein: recombinant; tags: N-terminal GST; dsDNA, one strand shown
# T5 sequence: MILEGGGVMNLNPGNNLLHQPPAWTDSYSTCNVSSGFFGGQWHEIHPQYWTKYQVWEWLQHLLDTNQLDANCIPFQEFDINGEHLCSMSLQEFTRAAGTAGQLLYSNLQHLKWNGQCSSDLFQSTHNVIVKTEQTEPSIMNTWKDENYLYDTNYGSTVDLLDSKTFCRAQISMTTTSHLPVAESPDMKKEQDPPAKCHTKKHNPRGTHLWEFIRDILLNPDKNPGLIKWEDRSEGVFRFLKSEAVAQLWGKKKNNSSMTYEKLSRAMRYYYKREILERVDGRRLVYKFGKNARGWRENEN
# In short: as §1
# SPI1 = SPI1 (Homo sapiens, UniProt P17947 1-270); conditions: protein: recombinant; tags: N-terminal GST; dsDNA, one strand shown
# In short: as §1
# SPIB = SPIB (Homo sapiens, UniProt Q01892 1-262); conditions: protein: recombinant; tags: N-terminal GST; dsDNA, one strand shown
# SPIB, sequence (Q01892 whole entry): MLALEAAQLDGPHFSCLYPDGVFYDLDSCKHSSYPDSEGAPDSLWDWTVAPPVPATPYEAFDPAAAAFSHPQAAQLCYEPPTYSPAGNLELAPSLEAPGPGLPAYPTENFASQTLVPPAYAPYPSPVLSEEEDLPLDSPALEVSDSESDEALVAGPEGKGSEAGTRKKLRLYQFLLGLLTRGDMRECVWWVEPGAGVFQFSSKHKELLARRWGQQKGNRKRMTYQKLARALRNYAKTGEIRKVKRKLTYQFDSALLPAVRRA
# In short: as §1
# ELK3 = target: T6, ELK3 (Homo sapiens, UniProt P41970 1-407); conditions: protein: recombinant; tags: N-terminal GST; dsDNA, one strand shown
# T6 sequence: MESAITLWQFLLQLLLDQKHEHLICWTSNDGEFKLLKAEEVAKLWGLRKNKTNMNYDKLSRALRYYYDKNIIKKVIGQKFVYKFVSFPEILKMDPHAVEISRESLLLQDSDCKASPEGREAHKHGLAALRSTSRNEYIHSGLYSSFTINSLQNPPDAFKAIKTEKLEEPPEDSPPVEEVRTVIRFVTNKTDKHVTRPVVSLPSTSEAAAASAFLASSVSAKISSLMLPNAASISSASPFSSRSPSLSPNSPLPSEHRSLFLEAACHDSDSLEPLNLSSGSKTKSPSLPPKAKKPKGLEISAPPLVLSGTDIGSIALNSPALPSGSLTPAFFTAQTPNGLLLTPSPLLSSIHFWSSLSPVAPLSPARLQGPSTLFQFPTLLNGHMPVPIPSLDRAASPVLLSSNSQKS
# In short: as §1
# FEV = target: T7, FEV (Homo sapiens, UniProt Q99581 1-238); conditions: protein: recombinant; tags: N-terminal GST; dsDNA, one strand shown
# T7 sequence: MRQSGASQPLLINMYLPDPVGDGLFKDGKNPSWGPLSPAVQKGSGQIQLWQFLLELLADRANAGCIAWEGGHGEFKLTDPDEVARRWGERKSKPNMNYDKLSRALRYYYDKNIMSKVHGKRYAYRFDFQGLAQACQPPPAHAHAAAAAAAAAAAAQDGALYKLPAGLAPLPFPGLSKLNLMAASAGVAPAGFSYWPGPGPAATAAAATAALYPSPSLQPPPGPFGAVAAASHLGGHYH
# In short: as §1
# ETV5 = ETV5 (Homo sapiens, UniProt P41161 1-510); conditions: protein: recombinant; tags: N-terminal GST; dsDNA, one strand shown
# ETV5, sequence (P41161 whole entry): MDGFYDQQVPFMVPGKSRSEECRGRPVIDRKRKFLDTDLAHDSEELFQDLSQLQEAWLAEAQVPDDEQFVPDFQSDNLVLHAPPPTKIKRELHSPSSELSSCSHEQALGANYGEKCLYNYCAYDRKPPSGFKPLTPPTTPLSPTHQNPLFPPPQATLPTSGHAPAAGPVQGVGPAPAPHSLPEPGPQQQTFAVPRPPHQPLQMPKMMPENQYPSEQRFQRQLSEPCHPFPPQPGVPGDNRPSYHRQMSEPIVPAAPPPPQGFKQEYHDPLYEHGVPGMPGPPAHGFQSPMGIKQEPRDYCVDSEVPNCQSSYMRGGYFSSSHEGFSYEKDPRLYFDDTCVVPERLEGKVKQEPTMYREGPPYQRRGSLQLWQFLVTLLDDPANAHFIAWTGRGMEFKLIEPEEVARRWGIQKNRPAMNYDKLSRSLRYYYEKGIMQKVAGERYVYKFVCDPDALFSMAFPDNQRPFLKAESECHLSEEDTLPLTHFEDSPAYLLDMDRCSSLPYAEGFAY
# In short: as §1
# HSF1 = HSF1 (Homo sapiens, UniProt Q00613 1-529); conditions: protein: recombinant; tags: N-terminal GST; chain copies: 3; dsDNA, one strand shown
# HSF1, sequence (Q00613 whole entry): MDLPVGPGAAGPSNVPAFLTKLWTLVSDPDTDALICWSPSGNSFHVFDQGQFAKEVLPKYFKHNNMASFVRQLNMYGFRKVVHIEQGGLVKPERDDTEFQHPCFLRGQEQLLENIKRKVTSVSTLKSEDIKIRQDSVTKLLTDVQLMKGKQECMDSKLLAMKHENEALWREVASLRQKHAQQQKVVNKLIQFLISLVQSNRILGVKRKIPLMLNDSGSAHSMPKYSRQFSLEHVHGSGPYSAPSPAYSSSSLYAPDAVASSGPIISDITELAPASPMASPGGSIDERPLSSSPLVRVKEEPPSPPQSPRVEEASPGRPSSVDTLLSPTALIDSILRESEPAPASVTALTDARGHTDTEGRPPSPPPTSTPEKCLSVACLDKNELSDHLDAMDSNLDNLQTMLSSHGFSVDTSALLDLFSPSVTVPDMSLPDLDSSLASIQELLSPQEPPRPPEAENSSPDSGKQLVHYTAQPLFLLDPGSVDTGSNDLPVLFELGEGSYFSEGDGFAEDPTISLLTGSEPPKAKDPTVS
# In short: as §1
# SPIC = target: T8, SPIC (Homo sapiens, UniProt Q8N5J4 1-248); conditions: protein: recombinant; tags: N-terminal GST; dsDNA, one strand shown
# T8 sequence: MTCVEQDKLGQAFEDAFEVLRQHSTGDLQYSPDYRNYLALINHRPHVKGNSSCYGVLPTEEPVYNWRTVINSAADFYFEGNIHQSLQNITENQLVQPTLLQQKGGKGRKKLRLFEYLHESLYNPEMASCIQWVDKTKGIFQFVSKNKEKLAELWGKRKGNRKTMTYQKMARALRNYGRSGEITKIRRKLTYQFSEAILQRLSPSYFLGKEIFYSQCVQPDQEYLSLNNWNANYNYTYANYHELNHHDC
# In short: as §1
# ELF4 = ELF4 (Homo sapiens, UniProt Q99607 1-663); conditions: protein: recombinant; tags: N-terminal GST; dsDNA, one strand shown
# ELF4, sequence (Q99607 whole entry): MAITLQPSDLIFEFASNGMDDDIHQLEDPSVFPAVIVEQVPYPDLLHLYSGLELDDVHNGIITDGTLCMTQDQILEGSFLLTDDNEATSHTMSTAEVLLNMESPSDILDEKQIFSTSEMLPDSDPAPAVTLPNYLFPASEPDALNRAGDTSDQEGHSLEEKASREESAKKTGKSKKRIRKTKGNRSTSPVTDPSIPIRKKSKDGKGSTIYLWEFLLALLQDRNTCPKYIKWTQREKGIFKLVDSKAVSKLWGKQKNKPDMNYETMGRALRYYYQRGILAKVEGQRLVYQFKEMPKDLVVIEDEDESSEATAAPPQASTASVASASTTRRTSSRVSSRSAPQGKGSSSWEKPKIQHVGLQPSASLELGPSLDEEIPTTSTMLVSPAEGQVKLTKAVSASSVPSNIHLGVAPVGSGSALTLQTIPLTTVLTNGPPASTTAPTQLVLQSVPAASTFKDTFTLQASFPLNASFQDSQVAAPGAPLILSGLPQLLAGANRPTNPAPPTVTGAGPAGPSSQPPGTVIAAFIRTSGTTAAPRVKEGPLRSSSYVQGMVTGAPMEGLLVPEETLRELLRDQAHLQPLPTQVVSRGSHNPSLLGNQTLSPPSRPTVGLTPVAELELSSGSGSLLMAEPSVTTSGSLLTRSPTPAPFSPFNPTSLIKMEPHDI
# In short: as §1
# ELK4 = target: T9, ELK4 (Homo sapiens, UniProt P28324-2 1-405); conditions: protein: recombinant; tags: N-terminal GST; dsDNA, one strand shown
# T9 sequence: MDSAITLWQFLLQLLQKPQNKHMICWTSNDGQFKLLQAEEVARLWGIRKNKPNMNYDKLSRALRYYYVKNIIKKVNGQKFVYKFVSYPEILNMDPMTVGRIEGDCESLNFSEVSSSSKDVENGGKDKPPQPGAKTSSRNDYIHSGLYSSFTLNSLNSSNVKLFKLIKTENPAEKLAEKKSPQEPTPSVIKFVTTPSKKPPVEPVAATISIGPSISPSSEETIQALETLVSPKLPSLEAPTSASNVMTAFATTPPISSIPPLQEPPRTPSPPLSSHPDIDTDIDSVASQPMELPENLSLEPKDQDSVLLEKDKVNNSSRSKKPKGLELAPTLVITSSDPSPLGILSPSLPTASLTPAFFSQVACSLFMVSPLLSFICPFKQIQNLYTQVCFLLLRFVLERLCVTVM
# In short: as §1
# ETV2 = target: T10, ETV2 (Homo sapiens, UniProt O00321 1-342); conditions: protein: recombinant; tags: N-terminal GST; dsDNA, one strand shown
# T10 sequence: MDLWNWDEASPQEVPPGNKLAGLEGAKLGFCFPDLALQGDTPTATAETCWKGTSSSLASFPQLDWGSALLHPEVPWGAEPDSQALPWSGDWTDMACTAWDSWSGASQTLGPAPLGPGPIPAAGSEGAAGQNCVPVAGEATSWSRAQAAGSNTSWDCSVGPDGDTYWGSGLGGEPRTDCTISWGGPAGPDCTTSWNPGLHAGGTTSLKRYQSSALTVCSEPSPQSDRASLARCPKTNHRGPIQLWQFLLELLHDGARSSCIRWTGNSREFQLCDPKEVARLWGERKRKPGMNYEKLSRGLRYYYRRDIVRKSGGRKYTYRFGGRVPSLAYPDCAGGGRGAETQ
# In short: as §1
# ELF3 = target: T11, ELF3 (Homo sapiens, UniProt P78545 1-371); conditions: protein: recombinant; tags: N-terminal GST; dsDNA, one strand shown
# T11 sequence: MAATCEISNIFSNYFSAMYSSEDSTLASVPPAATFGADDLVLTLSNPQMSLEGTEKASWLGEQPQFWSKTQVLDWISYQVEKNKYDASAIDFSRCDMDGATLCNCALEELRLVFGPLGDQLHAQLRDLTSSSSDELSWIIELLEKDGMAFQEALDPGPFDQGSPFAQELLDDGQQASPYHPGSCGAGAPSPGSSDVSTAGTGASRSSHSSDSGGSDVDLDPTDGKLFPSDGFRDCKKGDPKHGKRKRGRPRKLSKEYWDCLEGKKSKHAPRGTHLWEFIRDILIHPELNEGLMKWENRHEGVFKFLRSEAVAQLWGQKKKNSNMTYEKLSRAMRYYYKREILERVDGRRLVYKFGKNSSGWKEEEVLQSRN
# In short: as §1
# CRX = CRX (Homo sapiens, UniProt O43186 1-299); conditions: protein: recombinant; tags: N-terminal GST; dsDNA, one strand shown
# CRX, sequence (O43186 whole entry): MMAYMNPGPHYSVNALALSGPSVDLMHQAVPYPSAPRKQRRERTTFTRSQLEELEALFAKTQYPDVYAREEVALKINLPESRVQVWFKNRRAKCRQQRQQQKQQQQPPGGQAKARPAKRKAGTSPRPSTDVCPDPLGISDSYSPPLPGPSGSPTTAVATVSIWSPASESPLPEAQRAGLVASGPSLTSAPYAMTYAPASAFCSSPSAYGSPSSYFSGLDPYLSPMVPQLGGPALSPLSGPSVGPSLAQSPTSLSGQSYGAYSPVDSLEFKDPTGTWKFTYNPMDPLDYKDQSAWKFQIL
# In short: as §1
# ETV1 = ETV1 (Homo sapiens, UniProt P50549 1-477); conditions: protein: recombinant; tags: N-terminal GST; dsDNA, one strand shown
# ETV1, sequence (P50549 whole entry): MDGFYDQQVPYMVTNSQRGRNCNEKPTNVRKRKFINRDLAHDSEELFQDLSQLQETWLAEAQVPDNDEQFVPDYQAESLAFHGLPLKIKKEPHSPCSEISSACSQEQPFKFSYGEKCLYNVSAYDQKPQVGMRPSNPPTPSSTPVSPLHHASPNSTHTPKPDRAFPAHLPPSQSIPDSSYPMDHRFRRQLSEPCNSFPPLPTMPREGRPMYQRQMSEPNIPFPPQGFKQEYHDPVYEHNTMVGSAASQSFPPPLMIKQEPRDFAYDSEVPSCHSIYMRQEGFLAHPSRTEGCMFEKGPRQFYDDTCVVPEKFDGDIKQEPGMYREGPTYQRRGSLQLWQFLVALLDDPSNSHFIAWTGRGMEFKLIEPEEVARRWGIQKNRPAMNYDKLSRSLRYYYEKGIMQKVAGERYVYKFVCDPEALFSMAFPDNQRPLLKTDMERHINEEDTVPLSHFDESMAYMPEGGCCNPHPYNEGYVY
# In short: as §1
sequence,measurement,setting,value
TACTTA,binding signal,FLI1,"1.17 fold enrichment (6-mer frequency, TF over GST control)"
same,binding signal,ELK1,"1.18 fold enrichment (6-mer frequency, TF over GST control)"
same,binding signal,GABPA,"1.15 fold enrichment (6-mer frequency, TF over GST control)"
same,binding signal,ERG,"1.16 fold enrichment (6-mer frequency, TF over GST control)"
same,binding signal,ELF1,"1.22 fold enrichment (6-mer frequency, TF over GST control)"
same,binding signal,EHF,"1.33 fold enrichment (6-mer frequency, TF over GST control)"
same,binding signal,SPI1,"1.21 fold enrichment (6-mer frequency, TF over GST control)"
same,binding signal,SPIB,"1.15 fold enrichment (6-mer frequency, TF over GST control)"
same,binding signal,ELK3,"1.42 fold enrichment (6-mer frequency, TF over GST control)"
same,binding signal,FEV,"1.12 fold enrichment (6-mer frequency, TF over GST control)"
same,binding signal,ETV5,"1.17 fold enrichment (6-mer frequency, TF over GST control)"
same,binding signal,HSF1,"1.7 fold enrichment (6-mer frequency, TF over GST control)"
same,binding signal,SPIC,"1.12 fold enrichment (6-mer frequency, TF over GST control)"
same,binding signal,ELF4,"1.21 fold enrichment (6-mer frequency, TF over GST control)"
same,binding signal,ELK4,"1.25 fold enrichment (6-mer frequency, TF over GST control)"
same,binding signal,ETV2,"1.16 fold enrichment (6-mer frequency, TF over GST control)"
same,binding signal,ELF3,"1.33 fold enrichment (6-mer frequency, TF over GST control)"
same,binding signal,CRX,"2.6 fold enrichment (6-mer frequency, TF over GST control)"
same,binding signal,ETV1,"1.24 fold enrichment (6-mer frequency, TF over GST control)"
